Compound activity deposited in PubChem BioAssay by National Center for Advancing Translational Sciences (NCATS).
This is a sample that favours compounds with a hit; in the whole collection about 4% have one here.
GBA mod = alters purified human glucocerebrosidase activity; P04062; purified enzyme, resorufin glucoside fluorescence (screen aimed at inhibitors), 20 min; Potency, µM; 48,000 compounds, 1.1% hits; AID 360; in the data active = potency below about 15 µM; inconclusive = mostly about 16 µM to 33 µM;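 also: the screen sought inhibitors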
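Compounds titrated against 0.2 nM normal enzyme, 30 uM resorufin beta-D-glucopyranoside substrate, citrate/phosphate buffer with taurocholate and tween-20, pH 5.9. Reaction ran 20 min at room temperature; fluorescence (Ex 548/Em 600) gave AC50.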
PK Bst = modulators of Bacillus stearothermophilus pyruvate kinase. Potency, µM. 51,000 compounds, 1.2% hits. purified pyruvate kinase, luminescence ATP production; ribose 5-phosphate activator present at AC10; in the data active = potency below about 11 µM; inconclusive = mostly about 12 µM to 25 µM;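 the screen sought inhibitors and activators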
TSHR agonist = activates the human thyroid stimulating hormone receptor; 73,000 compounds, 0.48% hits; P16473; HEK293-CNG-TSHR cells (CNG channel as cAMP sensor), membrane potential dye, cAMP; Potency, µM (titrated, usually from 57.1 µM), hits mostly activators; active = well fitted activation curve with a large enough effect in the main read-out, with a control signal flat, not every such curve was filed as active; inconclusive = small, poorly fitted or top-dose-only effect, or a change in a side signal; inactive = no such curve, though single readings can be large or run the other way; reference of the percent scale not stated here;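 also: the control signal comes from parental cells without the receptor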
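HEK 293 cells stably expressing TSHR and a modified CNG channel, with CNG-only parental cells as counterscreen, were preloaded 60 min at room temperature with membrane potential dye containing 100 uM RO 20-1724. Compound exposure was 30 min, and depolarization was read as fluorescence at 590 nm.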
HEK293 cAMP cs = counter-screen for TSHR agonists: cAMP increase in parental HEK293; parental HEK293 CNG cAMP sensor, membrane potential fluorescence; Potency, µM (series often up to 57.1 µM), most hits filed as activators; 73,000 compounds, 2.5% hits; AID 938; also: nearly all actives have a fitted effect of over 55% in size
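Counterscreen for endogenous-receptor signalling: CNG-channel HEK 293 cells report cAMP rise by membrane depolarization. After 60 min dye equilibration with 100 uM RO 20-1724, compounds incubated 30 min before bottom-read fluorescence at 590 nm.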
Caspase-1 inhib = caspase-1 (human) inhibition, allosteric or competitive | Caspase-1 enzyme, Ac-WEHD-AFC fluorogenic rate | Potency, µM (series often up to 57.5 µM), hits mostly inhibitors | 75,000 compounds, 0.03% hits
Target sequence (P29466 120-297 limits assumed): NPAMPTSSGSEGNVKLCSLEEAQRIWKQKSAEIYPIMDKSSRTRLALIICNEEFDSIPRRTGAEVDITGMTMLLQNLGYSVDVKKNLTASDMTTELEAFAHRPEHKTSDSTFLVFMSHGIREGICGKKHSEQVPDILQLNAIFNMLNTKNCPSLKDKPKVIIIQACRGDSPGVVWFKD
Target sequence (P29466 317-404 limits assumed): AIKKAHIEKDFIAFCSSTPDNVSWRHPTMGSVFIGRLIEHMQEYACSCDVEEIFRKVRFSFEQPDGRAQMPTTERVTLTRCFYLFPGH
Caspase-7 inhib = blocks human caspase-7 allosterically or competitively | P55210 | recombinant caspase-7, Ac-DEVD-AFC fluorescence rate | Potency, µM (highest dose often 57.5 µM), hits mostly inhibitors | 75,000 compounds, 0.02% hits | AID 889; active = well fitted inhibition curve with a large enough effect in the main read-out, with a control signal flat, not every such curve was filed as active; inconclusive = small, poorly fitted or top-dose-only effect, or a change in a side signal
Target sequence (P55210 24-198 limits assumed): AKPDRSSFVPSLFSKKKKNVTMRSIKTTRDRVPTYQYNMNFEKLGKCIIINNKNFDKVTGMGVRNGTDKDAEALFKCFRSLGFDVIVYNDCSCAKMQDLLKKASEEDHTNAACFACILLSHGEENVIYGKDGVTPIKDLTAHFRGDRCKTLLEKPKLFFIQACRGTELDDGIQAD
Target sequence (P55210 207-303 limits assumed): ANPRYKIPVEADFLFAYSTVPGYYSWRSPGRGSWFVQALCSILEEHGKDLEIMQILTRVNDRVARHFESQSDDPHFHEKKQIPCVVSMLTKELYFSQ
Of the large screens only hits and unclear results are named; the others gave an inactive call. Unless noted, calls follow the shape of the dose curve; as a rule, active = well fitted curve in the direction sought with a large enough effect; inconclusive = small, poorly fitted or top-dose-only effect, or another doubt; inactive = no such curve, though single readings can be large; an effect the other way counts as inactive or inconclusive.

COc1ccc(-c2csc(N(CC3CCCO3)C(=O)c3cccs3)n2)cc1 (stereo unspecified)	TSHR agonist inconclusive, HEK293 cAMP cs 16µM
Cc1ccc(S(=O)(=O)N2C(=O)CCC2C(=O)Nc2ccc3c(c2)OCCO3)cc1 (stereo unspecified)	PK Bst 2.3
CS(=O)(=O)Nc1cccc(-c2ccc3ncnc(Nc4ccccc4)c3c2)c1	TSHR agonist inconclusive, HEK293 cAMP cs inconclusive (no result: GBA mod, PK Bst)
O=C(CN1C(=O)c2cccc3cccc1c23)Nc1cccnc1	PK Bst 10, Caspase-7 inhib inconclusive (no result: Caspase-1 inhib)
c1ccc(Nc2nc(-c3cccs3)cs2)nc1	PK Bst 3.6
N[C@@H](Cc1ccnnc1)C(=O)O	none (no result: GBA mod, PK Bst)
COC(=O)[C@H]1C[C@@H]1[C@H](NC(C)=O)c1ccccc1	none (no result: GBA mod, PK Bst)
Cc1ccc(/C=N/c2sc3c(c2C#N)CCC3)s1	GBA mod 11, PK Bst 4.3
CC1CCCCN1CCCNC(=O)c1ccc(Cc2nc3ccccc3[nH]2)cc1 (stereo unspecified)	none (no result: GBA mod, PK Bst)
COc1ccc(-c2nn3c(-c4cccc(C)c4)nnc3s2)cc1OC	TSHR agonist inconclusive, HEK293 cAMP cs inconclusive
CCc1nnc(NC(=O)CSc2nnc(-c3ccoc3C)n2-c2ccc(C)cc2)s1	TSHR agonist 16µM (no result: GBA mod)
CC[C@H]1CN(C)[C@H]2Cc3c([nH]c4ccccc34)C(=O)C[C@H]1[C@H]2C(=O)OC	none (no result: GBA mod, PK Bst)
CCOC(=O)C(CC)Sc1nnc2n1C(C)(C)Cc1ccccc1-2 (stereo unspecified)	TSHR agonist inconclusive, HEK293 cAMP cs 20µM
COC(=O)CSc1nnc2n1C(C)(C)Cc1ccccc1-2	none
N#CC1=C(N)N(c2ccccc2)C2=C(C(=O)CCC2)C1c1ccsc1 (stereo unspecified)	GBA mod 15
Cc1nn(-c2ccccc2)c2sc(C(=O)N3CCc4ccccc4C3)cc12	TSHR agonist inconclusive, HEK293 cAMP cs 20µM
CCOC(=O)c1ccc2ncc(C(=O)OCC)c(NCc3ccco3)c2c1	TSHR agonist inconclusive, HEK293 cAMP cs 25µM
COCCn1nnnc1C(c1ccc(OC)cc1)N1CCC(C)CC1 (stereo unspecified)	none
O=C(CN1C(=O)COc2ccccc21)N(Cc1cccnc1)Cc1cccc(F)c1	TSHR agonist inconclusive, HEK293 cAMP cs 16µM
O=C(O)CC12C[C@H]3C[C@@H](CC(O)(C3)C1)C2	none (no result: GBA mod, PK Bst)
CCC(=O)Nc1ncnc2ncn(C(=O)CC)c12	none (no result: GBA mod, PK Bst)
COc1cccc(OC)c1C(=O)Nn1c(C2CCC2)nc2ccccc2c1=O	TSHR agonist inconclusive, HEK293 cAMP cs 25µM
CCC(c1nnnn1Cc1ccc2c(c1)OCO2)N1CCN(c2ccccc2)CC1 (stereo unspecified)	TSHR agonist inconclusive, HEK293 cAMP cs 16µM
CC(C)CCNC(=O)C(c1ccco1)N(C(=O)Cn1nnc2ccccc21)c1ccc2c(c1)OCO2 (stereo unspecified)	GBA mod 8.2
CC(=O)O[C@@H]1CC[C@]2(C)[C@H]3CC[C@]4(C)[C@H](C[C@H]5CCCC[C@@]54C(C)=O)[C@@H]3CC(=O)[C@@]2(O)C1	none (no result: GBA mod, PK Bst, Caspase-1 inhib, Caspase-7 inhib)
O=C(O)CCC(=O)N(Cc1cccnc1)Cc1cccc(F)c1	none
Cc1occc1-c1nnc(SCC(=O)Nc2nccs2)n1CCc1ccccc1	TSHR agonist inconclusive, HEK293 cAMP cs inconclusive
CC(=O)OC[C@@H]1O[C@@H](O/N=C2/C[C@@H](O)[C@@H](O)[C@@H]3[C@@H]4C(=O)N(C(C)(C)C)C(=O)[C@H]4CC[C@H]23)[C@H](OC(C)=O)[C@H](OC(C)=O)[C@@H]1OC(C)=O	none (no result: GBA mod, PK Bst)
O=C(O)/C=C(/C(=O)O)[C@]12CCN3CC4=CCO[C@@H]5CC(=O)N[C@@H]1[C@H]5[C@H]4C[C@H]32	none (no result: GBA mod, PK Bst)
C=C(C)Cn1c(SCC#N)nc2ccccc2c1=O	TSHR agonist inconclusive, HEK293 cAMP cs inconclusive
COc1ccc(-c2cc(C(=O)N3CCc4ccccc4C3)no2)cc1OC	none (no result: PK Bst)
Cc1cc(C(=O)CSc2nnc(N)s2)c(C)n1CCc1ccc(Cl)cc1	TSHR agonist inconclusive, HEK293 cAMP cs 25µM
COCCNC(=O)C(c1cccc(OC)c1)N(C(=O)Cn1nnc2ccccc21)c1cccnc1 (stereo unspecified)	none
O=C(NCCN1CCCCC1)c1ccc(Cc2nc3ccccc3[nH]2)cc1	none (no result: GBA mod, PK Bst)
O=c1cnc2cncnc2n1Cc1ccccc1	TSHR agonist 25µM (no result: GBA mod, PK Bst)
Cc1nc2ccccc2c(=O)n1NC(=O)c1c(O)c2ccccc2n(C)c1=O	none (no result: GBA mod, PK Bst)
CC1CN(S(=O)(=O)c2cn(C)c(=O)n(C)c2=O)CC(C)O1 (stereo unspecified)	TSHR agonist 40µM (no result: GBA mod, PK Bst)
COc1cccc(-c2cc(C(=O)N3CCCc4ccccc43)no2)c1	TSHR agonist inconclusive, HEK293 cAMP cs 16µM (no result: PK Bst)
Oc1[nH]c2ccccc2c1C=Nc1ccc2c(c1)OCCO2	GBA mod inconclusive, PK Bst 3.2
Cc1ccc(-n2c(SCC(=O)Nc3ccc4c(c3)OCO4)nnc2-c2cccs2)cc1	GBA mod 9.3, TSHR agonist inconclusive, HEK293 cAMP cs inconclusive
Cc1nn(-c2ccccc2)c2sc(C(=O)N3CCCCC3)cc12	none
Cc1ccc(C#N)cc1	none (no result: GBA mod, PK Bst)
COc1cccc(-c2cc(C(F)(F)F)nc(NCc3ccco3)n2)c1	TSHR agonist inconclusive, HEK293 cAMP cs inconclusive (no result: GBA mod)
CCN(CC)CCCN(C(=O)c1cccs1)c1nc(-c2ccc(OC)cc2)cs1	GBA mod inconclusive, TSHR agonist inconclusive
CC(=O)[C@H]1CC[C@@H]2[C@]1(C)CC=C1[C@]23C=C[C@]2(C[C@H](O)CC[C@@]12C)[C@H](C(=O)O)[C@@H]3C(=O)O	none (no result: GBA mod, PK Bst)
Cc1nn(-c2ccccn2)c2nc(-c3cccs3)cc(C(=O)N3CCOCC3)c12	PK Bst 7.1, TSHR agonist 3.2µM
CCOC(=O)c1cnc2c(C(=O)OC)cccc2c1NCc1ccco1	none
COc1ccc(Br)cc1CNC(=O)C1CCCN(S(C)(=O)=O)C1 (stereo unspecified)	PK Bst 5.4
C=C(C)CN(CC#N)CC(=C)C	none (no result: GBA mod, PK Bst)
CN1CCN(C(=O)CSc2nc(-c3cccs3)cc(-c3cccs3)c2C#N)CC1	GBA mod 12
CCOCCCN(C(=O)Cn1nnc2ccccc21)C(C(=O)NCc1ccco1)c1ccncc1 (stereo unspecified)	none
O=C(NCc1ccco1)C(c1cccs1)N(Cc1ccccc1)C(=O)Cn1nnc2ccccc21 (stereo unspecified)	TSHR agonist inconclusive, HEK293 cAMP cs 10µM
COc1cccc(-c2ccc3ncnc(N(C)C)c3c2)c1	TSHR agonist inconclusive, HEK293 cAMP cs 25µM (no result: GBA mod, PK Bst)
CN(C)CCCSc1ccccc1NC(=O)/C=C\c1ccccc1	none (no result: GBA mod, PK Bst)
